Data reported in PubChem BioAssay AID521 (Sanford-Burnham Center for Chemical Genomics, 2006).
Hit rate of the full screen: of about 110,000 compounds, about 730 (0.66%) were called active. The full list was thinned out, with actives kept by preference. A number with no mark means an inactive call. Cut-off read from the data, not from the text of the source: active = inhibition above about 50%; inconclusive = no clear call, values can overlap the other calls; inactive = below that.

molecular target: Tyrosine-protein phosphatase non-receptor type 7 (Homo sapiens) (UniProt P35236); assay: HePTP tyrosine phosphatase activity blockers – biochemical, absorbance, leukemia target, primary screen (AID 521); conditions: recombinant HePTP phosphatase activity, OD absorbance; at 20 µM; active compounds read high;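 note: plate controls were vehicle for no effect and reference inhibitor for full effect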
Sequence (P35236 whole entry, looked up): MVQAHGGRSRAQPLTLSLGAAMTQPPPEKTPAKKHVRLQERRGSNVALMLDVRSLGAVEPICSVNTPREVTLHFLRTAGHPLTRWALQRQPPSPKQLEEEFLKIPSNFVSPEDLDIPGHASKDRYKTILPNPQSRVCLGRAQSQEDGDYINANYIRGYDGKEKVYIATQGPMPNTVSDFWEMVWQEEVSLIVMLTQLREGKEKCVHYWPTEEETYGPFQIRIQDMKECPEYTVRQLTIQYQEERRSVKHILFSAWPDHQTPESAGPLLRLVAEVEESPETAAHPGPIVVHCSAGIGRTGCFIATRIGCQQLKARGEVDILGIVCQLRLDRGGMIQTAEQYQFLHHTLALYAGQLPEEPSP

SMILES | inhibition
O=C(O)c1cccc(N2C(=O)c3ccc4c5c(ccc(c35)C2=O)CC4)c1 | 103% (active)
COCCCNC(=O)COc1cc(C)c(Cl)c(C)c1 | 5.1%
CCOc1ccc2cc(S(=O)(=O)NCC3CCCO3)ccc2c1 (configuration not stated) | 0.1%
Cc1cccc(C(=O)Nc2cccc(NC(=O)COc3ccccc3Cl)c2)c1 | 105% (active)
Nc1nc2nonc2nc1Nc1ccccc1 | 0.4%
COC(=O)c1cc(S(=O)(=O)N2CCOCC2)ccc1Cl | -0.5%
O=C(c1ccc2c(c1)OCO2)N1CCNc2ccccc2C1 | 7.3%
OCCNCC(O)Cn1c2ccc(I)cc2c2cc(I)ccc21 (configuration not stated) | -15.3%
O=C(Nc1ccc(I)cc1)c1ccc2nccnc2c1 | 8.3%
O=Cc1ccc(/C=C2/SC(=S)N(c3cccc(Cl)c3)C2=O)cc1 | 4.5%
COc1ccc(-c2nc3ccccc3c(C(=O)Nc3ccc(C(C)=O)cc3)c2C)cc1 | -9.2%
CCOc1ccc(NC(=O)Nc2cc(C)on2)cc1 | -4.8%
Cc1cc(NC(=O)C2CC3CCC2C3)no1 (configuration not stated) | -16.7%
COc1cccc(/C=C(/C#N)C(=O)Nc2ccc(F)cc2)c1O | 9.6%
N#C/C(=C/c1cc(Cl)c(O)c(Cl)c1)C(=O)Nc1cccc(Br)c1 | 102% (active)
CCOc1cccc(-c2cc(C(=O)N3CCCCCC3)c3ccccc3n2)c1 | -11.5%
Cc1cccc(NC(=O)/C(C#N)=C/c2ccc(-c3ccccc3[N+](=O)[O-])o2)c1 | 2.3%
CC1(C)Cc2ccccc2C(N/N=C/c2c(O)ccc3ccccc23)=N1 | 5%
CCN1C(=O)/C(=C\c2cn(CCOc3ccc(Br)cc3)c3ccccc23)SC1=S | 2.4%
Cc1ccc(-c2cc(C(=O)N3CC(C)CC(C)C3)c3ccccc3n2)cc1C (configuration not stated) | -17%
O=C(Cc1c(O)c2ccccc2[nH]c1=O)NCc1ccc(Cl)cc1 | -5.2%
COc1cc(/C=c2\sc3nc4c(C)cc(C)cc4n3c2=O)cc(Br)c1O | 5.3%
Cc1cc(C)cc(NC(=O)CN2C(=O)c3ccccc3C2=O)c1 | 4.6%
O=C1NC(=O)N(c2cccc(Br)c2)C(=O)/C1=C/c1cccc([N+](=O)[O-])c1 | 9.5%
N/C(=C\C(=O)/C=C\c1ccccc1)C(Cl)(Cl)Cl | -0.8%
CCOC(=O)C1=C(C)N=c2s/c(=C\c3ccc4c(c3)OCO4)c(=O)n2C1c1ccc(OC)c(Br)c1 (configuration not stated) | 3.8%

SMILES | inhibition
COc1ccccc1NCN1C(=O)S/C(=C/c2ccccc2F)C1=O | -9.9%
Cc1cccc(NC(=O)c2ccc(NC(=O)COc3ccc(Cl)cc3Cl)cc2)c1 | 6.4%
Cc1cc(NCCN2CCCCCC2)n2c(nc3ccccc32)c1C#N | -9.3%
COC(=O)c1c(-c2ccc(Br)cc2)csc1NC(=O)CCCC(=O)O | 8.8%
COc1cccc(C(O)c2nc3ccccc3n2C)c1 (configuration not stated) | -6.5%
O=C(Nc1cccc(I)c1)c1ccc2c(c1)C(=O)N(CC1CCCO1)C2=O (configuration not stated) | 6.2%
CCOC(=O)c1c(N)sc(C)c1CC | -13.6%
Cc1cc(C)c2oc(-c3ccc(NC(=O)c4cc5ccccc5o4)cc3O)nc2c1 | -0.1%
COC(=O)CCN(C(=O)c1ccc(F)cc1)c1ccccn1 | -21.6%
C/C(=C\C(=O)c1ccc(Br)cc1)Nc1ccccc1O | -2%
COc1ccc(/C=C2\SC(=Nc3ccc(F)cc3)NC2=O)cc1OC | 25.3%
CC1(C)c2ccccc2N(CCO)C12C=Cc1cc([N+](=O)[O-])ccc1O2 (configuration not stated) | 0.7%
O=C1c2ccc3c4c(ccc(c24)C(=O)N1CCOc1ccccc1)CC3 | 3.5%
Cc1cccc(NC(=O)COc2cc(C)c(Cl)c(C)c2)c1C | 2%
CC(=O)C1=C(O)C(=O)N(CCN2CCNCC2)C1c1ccc(C)cc1 (configuration not stated) | 6%
COc1ccccc1C1SCCN1S(=O)(=O)c1ccc(-c2ccccc2)cc1 (configuration not stated) | 7.9%
O=C(O)c1cc(-c2ccc(C=C3C(=O)c4ccccc4C3=O)o2)ccc1O | 102% (active)
Cc1ccc(N(CC(O)CN2CCCC2)S(=O)(=O)c2ccccc2)cc1 (configuration not stated) | -3.8%
O=C(Nc1cccnc1)c1cnn2c1NC(c1ccco1)CC2C(F)(F)F (configuration not stated) | 0.1%
Cc1ccc(NC(=O)c2cnn(-c3ccccc3)c2NC(=O)c2ccccc2Cl)cc1C | 103% (active)
CCOc1ccccc1NC(=O)c1c(NC(=O)c2cccs2)sc2c1CCC(C)C2 (configuration not stated) | 74.5% (active)
Cc1cc(C)c(NC(=O)C(C)Sc2nnc(-c3cccc(F)c3)n2-c2ccccc2)c(C)c1 (configuration not stated) | -3.5%
Cc1cccc(N2C(=O)S/C(=C/c3ccc(N(C)C)cc3)C2=O)c1 | -1.4%
CCCC(NC(=O)c1ccccc1)C(=O)OCC(=O)Nc1sc2c(c1C(=O)OCC)CCCC2 (configuration not stated) | 1.3%
COc1ccc(C2SCCN2C(=O)c2cc3ccccc3oc2=O)cc1 (configuration not stated) | -6.8%
O=C(NCc1ccco1)Nc1ccncc1 | -1.8%
